Results reported in the supplement of paper PMC10849652.
The full data set covers some 8,800 targets. This sample favours those with a hit. About 0.5% of all pairs of compound and target were hits. A number with no mark means an inactive call.

How the values were obtained:
Assay in all cases: log2 fold change, soluble protein after heating vs DMSO (PISA); higher = thermal stabilisation; K562 lysate, 10 uM; active = over 0.2 and 3.5 SD of the protein, either way, in both replicates (recomputed)
erlotinib = compound: C#Cc1cccc(Nc2ncnc3cc(OCCOC)c(OCCOC)cc23)c1 [erlotinib]
In short: (§1)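 Dounce homogenisation of K562 pellets in PBS pH 7.4 with 1 mM MgCl2 produced a crude extract, used at 1 mg/mL protein. Exposure to 10 μM compound lasted 30 min, and aliquots were then heated for 3 min across 48°C-58°C, pooled and brought to 0.5% NP-40 at 4°C. The supernatant after 21,000xg for 90 min was quantified by TMTpro 16plex LC-MS/MS with channel sums equalised. Duplicate values are given as log-two fold change in thermal stability relative to solvent controls.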

[1] = compound: C1=CC(=CC=C1C2=NC3=C(N2)C=C(C=C3)C(=O)N)OC4=CC=C(C=C4)Cl
In short: as §1

[2] = compound: C1=CC2=NC=CN=C2C=C1/C=C/3\C(=O)NC(=O)S3
In short: as §1

[3] = compound: C1=CC=C(C=C1)C2=NC(=C(N2)C3=CC=NC=C3)C4=CC(=C(C=C4)Cl)O
In short: as §1

[4] = compound: C1CCN(C1)C(=O)NC2=CC=CC(=C2)NC3=NC=C(C(=N3)NCCC4=CN=CN4)Br
In short: as §1

[5] = compound: C1CN(CCC1(CC2=CC=C(C=C2)Cl)N)C3=NC=NC4=C3C=CN4
In short: as §1

IRAK-1-4 Inhibitor I = compound: C1COCCN1CCN2C3=CC=CC=C3N=C2NC(=O)C4=CC(=CC=C4)[N+](=O)[O-] [IRAK-1-4 Inhibitor I]
In short: as §1

[6] = compound: CC(=O)c1cnc2ccc(-c3cc(Cl)c(O)c(Cl)c3)nc2c1N[C@H]1CC[C@H](CN(C)C)CC1
In short: as §1

ralimetinib = compound: CC(C)(C)Cn1c(N)nc2ccc(-c3[nH]c(C(C)(C)C)nc3-c3ccc(F)cc3)nc21 [ralimetinib]
In short: as §1

[7] = compound: CC(C)(O)CC(=O)NCCn1ccc2ncnc(Nc3ccc(Oc4cccc(C(F)(F)F)c4)c(Cl)c3)c21
In short: as §1

[8] = compound: CC(C)C1=C2N=C(C=C(N2N=C1)NCC3=CC=CC=C3)NCCCCCCN
In short: as §1

[9] = compound: CC1=C(C2=C(C=C1)C(=O)C3=CC=CC=C3N2CCCN)C
In short: as §1

[10] = compound: CC1=C(C=C(C=C1)NC(=O)C2=CC(=CC=C2)N(C)C)NC(=O)C3=CC=C(C=C3)O
In short: as §1

[11] = compound: CC1=CC=C(C=C1)SC2=C3C=C(SC3=CN=C2)C(=O)N
In short: as §1

[12] = compound: C/C(=N\NC(=O)C1=CC(=CC=C1)S(=O)(=O)N2CCOCC2)/C3=C(C=CC(=C3)Cl)O
In short: as §1

[13] = compound: C1=CC2=C(C=CC(=C2)/C=C\3/C(=O)NC(=NCC4=CC=CS4)S3)N=C1
In short: as §1

[14] = compound: C1=CC=C2C(=C1)C3=NNC4=CC=CC(=C43)C2=O
In short: as §1

ibrutinib = compound: C=CC(=O)N1CCC[C@@H](n2nc(-c3ccc(Oc4ccccc4)cc3)c3c(N)ncnc32)C1 [ibrutinib]
In short: as §1

[15] = compound: CC1=C(C=C(C=C1)NC(=O)C2=CC(=CC=C2)C(C)(C)C#N)NC3=CC4=C(C=C3)N=CN(C4=O)C
In short: as §1

[16] = compound: CC1=C(C(CC(=O)N1)C2=CC=C(C=C2)C(F)(F)F)C(=O)NC3=C(C=C4C(=C3)C=NN4)F
In short: as §1

Chain of UniProt Q15506 (Q15506 whole entry, looked up): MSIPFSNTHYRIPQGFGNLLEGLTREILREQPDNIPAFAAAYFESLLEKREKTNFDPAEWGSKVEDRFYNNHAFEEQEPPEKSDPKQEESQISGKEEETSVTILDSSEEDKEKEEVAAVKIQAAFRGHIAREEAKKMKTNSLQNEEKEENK
Chain of UniProt O60906 (O60906 whole entry, looked up): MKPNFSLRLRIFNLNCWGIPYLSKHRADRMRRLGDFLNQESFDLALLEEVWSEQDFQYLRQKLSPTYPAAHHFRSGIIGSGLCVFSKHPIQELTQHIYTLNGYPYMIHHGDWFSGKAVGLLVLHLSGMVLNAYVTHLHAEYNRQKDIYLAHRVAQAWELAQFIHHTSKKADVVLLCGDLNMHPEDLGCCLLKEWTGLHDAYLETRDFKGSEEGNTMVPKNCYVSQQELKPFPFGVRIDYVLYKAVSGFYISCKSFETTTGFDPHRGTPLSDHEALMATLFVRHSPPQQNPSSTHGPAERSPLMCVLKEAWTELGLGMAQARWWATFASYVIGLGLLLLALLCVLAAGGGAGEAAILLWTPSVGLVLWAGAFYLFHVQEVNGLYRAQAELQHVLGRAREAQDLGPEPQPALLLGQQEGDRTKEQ
Chain of UniProt O75182 (O75182 whole entry, looked up): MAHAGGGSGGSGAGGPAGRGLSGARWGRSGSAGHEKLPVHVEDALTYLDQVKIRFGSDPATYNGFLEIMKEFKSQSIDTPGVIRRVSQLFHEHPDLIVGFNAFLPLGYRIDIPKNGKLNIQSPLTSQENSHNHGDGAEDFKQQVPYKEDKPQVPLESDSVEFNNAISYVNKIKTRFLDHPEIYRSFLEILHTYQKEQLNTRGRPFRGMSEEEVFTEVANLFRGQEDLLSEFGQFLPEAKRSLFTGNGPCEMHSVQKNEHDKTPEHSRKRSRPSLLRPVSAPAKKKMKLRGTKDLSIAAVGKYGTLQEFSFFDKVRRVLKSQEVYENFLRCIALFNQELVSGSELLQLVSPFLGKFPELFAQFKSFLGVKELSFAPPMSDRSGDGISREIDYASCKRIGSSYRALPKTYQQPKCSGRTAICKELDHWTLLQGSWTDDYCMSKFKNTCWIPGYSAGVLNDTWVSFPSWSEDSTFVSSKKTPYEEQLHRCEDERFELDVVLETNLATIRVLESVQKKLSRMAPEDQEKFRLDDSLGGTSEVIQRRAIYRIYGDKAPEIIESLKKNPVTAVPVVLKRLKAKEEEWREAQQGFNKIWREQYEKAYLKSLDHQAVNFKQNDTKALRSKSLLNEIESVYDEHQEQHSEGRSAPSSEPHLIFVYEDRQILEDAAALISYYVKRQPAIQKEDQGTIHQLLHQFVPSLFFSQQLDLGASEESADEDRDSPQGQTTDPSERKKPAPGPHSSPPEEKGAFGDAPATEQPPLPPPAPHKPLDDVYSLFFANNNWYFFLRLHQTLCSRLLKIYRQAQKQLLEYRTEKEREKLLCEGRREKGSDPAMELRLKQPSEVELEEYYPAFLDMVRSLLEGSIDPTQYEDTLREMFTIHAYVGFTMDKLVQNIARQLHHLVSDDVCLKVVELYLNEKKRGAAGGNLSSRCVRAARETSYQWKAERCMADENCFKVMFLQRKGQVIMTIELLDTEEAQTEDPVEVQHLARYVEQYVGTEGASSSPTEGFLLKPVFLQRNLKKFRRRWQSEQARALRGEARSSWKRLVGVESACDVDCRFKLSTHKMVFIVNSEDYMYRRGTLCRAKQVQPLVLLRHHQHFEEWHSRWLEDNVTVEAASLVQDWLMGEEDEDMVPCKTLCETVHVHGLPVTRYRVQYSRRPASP
Chain of UniProt Q8N196 (Q8N196 whole entry, looked up): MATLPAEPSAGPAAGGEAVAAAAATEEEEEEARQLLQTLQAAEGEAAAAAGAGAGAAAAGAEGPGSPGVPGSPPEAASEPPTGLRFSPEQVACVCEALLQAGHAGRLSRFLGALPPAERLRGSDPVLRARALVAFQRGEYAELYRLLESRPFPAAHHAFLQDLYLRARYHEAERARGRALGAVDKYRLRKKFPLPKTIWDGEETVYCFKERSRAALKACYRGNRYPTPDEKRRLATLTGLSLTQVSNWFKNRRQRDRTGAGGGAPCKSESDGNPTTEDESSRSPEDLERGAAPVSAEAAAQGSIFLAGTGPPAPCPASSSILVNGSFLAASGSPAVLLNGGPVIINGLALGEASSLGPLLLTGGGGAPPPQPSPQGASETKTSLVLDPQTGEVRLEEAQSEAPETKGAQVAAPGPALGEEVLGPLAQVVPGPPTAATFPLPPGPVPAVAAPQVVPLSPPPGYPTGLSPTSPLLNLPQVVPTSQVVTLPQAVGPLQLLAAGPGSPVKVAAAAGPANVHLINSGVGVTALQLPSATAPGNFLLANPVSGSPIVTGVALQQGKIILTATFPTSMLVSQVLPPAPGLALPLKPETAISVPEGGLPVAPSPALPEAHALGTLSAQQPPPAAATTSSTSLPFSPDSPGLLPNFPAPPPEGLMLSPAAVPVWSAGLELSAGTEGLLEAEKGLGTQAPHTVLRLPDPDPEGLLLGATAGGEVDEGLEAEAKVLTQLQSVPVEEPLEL
Chain of UniProt Q9Y2D2 (Q9Y2D2 whole entry, looked up): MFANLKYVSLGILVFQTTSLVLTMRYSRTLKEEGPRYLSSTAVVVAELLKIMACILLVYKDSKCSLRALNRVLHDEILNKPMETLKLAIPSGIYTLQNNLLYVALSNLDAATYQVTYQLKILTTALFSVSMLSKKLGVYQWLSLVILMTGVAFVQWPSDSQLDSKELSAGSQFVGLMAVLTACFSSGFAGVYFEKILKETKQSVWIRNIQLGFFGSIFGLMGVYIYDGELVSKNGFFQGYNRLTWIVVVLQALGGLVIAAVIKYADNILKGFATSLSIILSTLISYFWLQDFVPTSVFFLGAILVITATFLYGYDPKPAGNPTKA
Chain of UniProt Q9P289 (Q9P289 whole entry, looked up): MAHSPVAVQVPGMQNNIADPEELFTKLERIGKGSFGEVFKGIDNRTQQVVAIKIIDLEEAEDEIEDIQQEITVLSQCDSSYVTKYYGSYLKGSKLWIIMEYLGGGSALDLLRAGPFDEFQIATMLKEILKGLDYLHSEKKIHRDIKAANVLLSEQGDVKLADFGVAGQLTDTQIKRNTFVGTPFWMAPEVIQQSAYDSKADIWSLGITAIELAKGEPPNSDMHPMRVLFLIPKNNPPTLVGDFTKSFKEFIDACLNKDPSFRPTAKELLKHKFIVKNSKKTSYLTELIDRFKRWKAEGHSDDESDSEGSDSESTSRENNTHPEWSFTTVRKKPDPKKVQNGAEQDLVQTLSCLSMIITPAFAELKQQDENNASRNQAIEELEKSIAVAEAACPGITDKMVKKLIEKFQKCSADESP
Chain of UniProt P49675 (P49675 whole entry, looked up): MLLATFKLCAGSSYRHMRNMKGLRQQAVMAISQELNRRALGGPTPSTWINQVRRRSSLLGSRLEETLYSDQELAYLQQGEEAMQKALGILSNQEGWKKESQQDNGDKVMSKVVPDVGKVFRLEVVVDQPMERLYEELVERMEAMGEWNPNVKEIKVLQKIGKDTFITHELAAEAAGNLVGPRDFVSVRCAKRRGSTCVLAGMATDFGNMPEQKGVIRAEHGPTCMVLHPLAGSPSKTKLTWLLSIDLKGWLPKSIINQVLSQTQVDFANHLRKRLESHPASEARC
Chain of UniProt Q9Y2H1 (Q9Y2H1 whole entry, looked up): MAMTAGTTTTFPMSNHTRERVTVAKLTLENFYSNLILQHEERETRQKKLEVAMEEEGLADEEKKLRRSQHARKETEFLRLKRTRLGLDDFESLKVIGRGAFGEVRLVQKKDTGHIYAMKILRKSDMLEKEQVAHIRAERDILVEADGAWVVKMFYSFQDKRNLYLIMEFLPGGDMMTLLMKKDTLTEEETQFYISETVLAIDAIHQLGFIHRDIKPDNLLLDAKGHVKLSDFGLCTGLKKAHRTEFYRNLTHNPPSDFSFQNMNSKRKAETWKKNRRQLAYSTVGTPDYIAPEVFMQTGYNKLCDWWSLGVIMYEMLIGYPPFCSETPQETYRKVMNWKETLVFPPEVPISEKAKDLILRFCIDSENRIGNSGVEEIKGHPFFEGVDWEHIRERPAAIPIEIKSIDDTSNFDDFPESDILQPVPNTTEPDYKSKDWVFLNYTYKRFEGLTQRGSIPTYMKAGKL
Chain of UniProt Q96H72 (Q96H72 whole entry, looked up): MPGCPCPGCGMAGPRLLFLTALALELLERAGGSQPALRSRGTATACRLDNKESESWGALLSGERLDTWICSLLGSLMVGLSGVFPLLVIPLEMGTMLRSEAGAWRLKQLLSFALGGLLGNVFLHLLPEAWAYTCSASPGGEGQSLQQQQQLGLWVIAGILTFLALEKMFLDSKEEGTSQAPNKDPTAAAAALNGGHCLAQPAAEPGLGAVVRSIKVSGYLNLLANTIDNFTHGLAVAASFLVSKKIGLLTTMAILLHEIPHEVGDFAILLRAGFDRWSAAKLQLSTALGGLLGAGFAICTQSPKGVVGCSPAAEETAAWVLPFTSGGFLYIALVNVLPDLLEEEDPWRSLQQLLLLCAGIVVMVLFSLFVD
Chain of UniProt P12931 (P12931 whole entry, looked up): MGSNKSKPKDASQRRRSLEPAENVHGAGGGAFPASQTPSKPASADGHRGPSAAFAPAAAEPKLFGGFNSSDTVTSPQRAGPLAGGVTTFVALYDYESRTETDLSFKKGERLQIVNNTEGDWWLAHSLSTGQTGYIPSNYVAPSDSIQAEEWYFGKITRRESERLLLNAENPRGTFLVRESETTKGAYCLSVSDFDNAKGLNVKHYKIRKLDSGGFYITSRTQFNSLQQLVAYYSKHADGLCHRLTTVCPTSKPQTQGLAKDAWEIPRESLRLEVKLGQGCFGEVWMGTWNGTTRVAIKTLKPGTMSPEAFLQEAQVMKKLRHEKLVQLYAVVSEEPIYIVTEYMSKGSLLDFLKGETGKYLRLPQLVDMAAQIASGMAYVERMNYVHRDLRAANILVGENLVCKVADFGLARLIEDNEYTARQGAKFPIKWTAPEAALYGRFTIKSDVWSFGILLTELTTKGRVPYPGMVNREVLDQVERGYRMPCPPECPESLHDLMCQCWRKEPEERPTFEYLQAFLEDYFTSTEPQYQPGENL

Target	log2 fold change (erlotinib)	log2 fold change [1]	log2 fold change [2]	log2 fold change [3]	log2 fold change [4]	log2 fold change [5]	log2 fold change (IRAK-1-4 Inhibitor I)	log2 fold change [6]	log2 fold change (ralimetinib)	log2 fold change [7]	log2 fold change [8]	log2 fold change [9]	log2 fold change [10]	log2 fold change [11]	log2 fold change [12]	log2 fold change [13]	log2 fold change [14]	log2 fold change (ibrutinib)	log2 fold change [15]	log2 fold change [16]
SRC isoform 2 (UniProt P12931)	-0.073	0.028	0.102	-0.063	-0.018	-0.069	0.034	-0.061	-0.035	0.075	0.052	0.07	0.042	0	–	–	–	–	–	–
SPA17 (UniProt Q15506)	–	–	-0.033	-0.018	-0.076	-0.029	0	0.028	0.006	-0.098	–	0.051	0.026	-0.058	-0.047	0.01	-0.106	0.056	-0.053	–
SLC39A13 (UniProt Q96H72)	0.344	0.063	–	-0.252	–	–	-0.025	–	0.004	-0.137	-0.003	–	0.25	–	–	–	–	–	–	–
SNIP1 (UniProt Q8TAD8)	–	–	–	–	–	–	–	–	–	–	–	–	–	–	–	–	–	–	–	-0.062
STAR (UniProt P49675)	0.207	-0.192	–	0.042	-0.125	-0.035	-0.031	–	-0.139	0.02	0.073	-0.052	-0.039	–	0.01	-0.029	-0.058	–	-0.049	-0.027
SMC4 (UniProt C9JJ64)	–	–	-0.013	–	–	–	–	–	–	–	–	–	–	–	–	–	–	-0.146	–	–
TAOK2 isoform 2 (UniProt Q9UL54)	–	–	–	–	–	–	–	–	–	–	–	–	–	–	–	–	–	–	–	0.034
SLC12A6 isoform 2 (UniProt Q9UHW9)	0.013	0	–	-0.019	-0.139	-0.049	0.089	0.016	-0.01	0.017	-0.018	0.027	-0.006	0.122	–	–	–	–	0.063	–
STK17A (UniProt Q9UEE5)	–	–	–	–	–	–	–	–	–	–	–	–	–	–	–	–	–	–	–	0.213
SZT2 (UniProt Q5T011)	0.043	-0.089	0.134	-0.013	-0.004	0.016	0.014	-0.102	0.14	-0.07	-0.135	0.126	-0.134	0.105	–	–	–	-0.225	–	0.076
SNAPC2 (UniProt Q13487)	0.131	0.022	-0.21	0.087	–	–	-0.166	–	0.002	-0.029	-0.032	-0.071	0.011	–	–	–	–	0.092	-0.008	-0.073
SKP2 (UniProt Q13309)	0.06	-0.063	–	-0.023	-0.027	0.044	-0.002	-0.137	0.137	0.045	0.058	0.023	-0.015	-0.576 (active)	-0.053	0.027	-0.029	–	-0.097	-0.041
TARDBP (UniProt K7EN94)	–	–	–	–	0.001	-0.19	–	–	–	–	–	–	–	–	0.293	-0.12	-0.12	–	–	–
SIN3B (UniProt O75182)	–	–	–	–	-0.071	0.132	–	–	–	–	–	–	–	–	-0.167	-0.018	0.046	–	1.04	0.19
SNAP23 isoform 2 (UniProt O00161)	0.042	0.27	–	-0.071	0.104	-0.08	0.057	-0.045	-0.071	0.095	-0.029	–	0.027	0.028	-0.019	-0.006	-0.117	–	–	0.306
STK38L (UniProt Q9Y2H1)	-0.001	-0.163	–	0.113	-0.027	0.11	0.011	–	-0.069	0.021	-0.019	-0.019	0.056	–	–	–	–	–	0	-0.024
SIX5 (UniProt Q8N196)	-0.062	-0.05	-0.046	-0.034	–	–	-0.141	0.009	-0.023	-0.046	-0.042	0.011	0.13	0.021	–	–	–	-0.021	0.017	-0.061
SURF2 (UniProt Q15527)	–	–	0.02	-0.004	0.051	0.074	0.035	-0.019	-0.147	-0.038	–	0.018	0.031	-0.02	0.087	-0.019	0.022	0.001	0.026	0.103
STK17B (UniProt O94768)	-0.041	-0.341	–	-0.022	–	–	-0.065	–	0.104	-0.004	0.162	-0.102	0.07	–	–	–	–	–	0.147	0.054
SLC41A1 (UniProt Q8IVJ1)	0.176	-0.042	–	0.018	0.024	-0.014	-0.008	0.007	-0.003	0.112	-0.037	–	0.09	0.041	–	–	–	–	-0.081	-0.023
SLC25A36 (UniProt Q96CQ1)	-0.021	0.08	–	0.041	-0.027	-0.026	0.038	-0.012	0.142	-0.048	0.1	-0.16	0.027	0.013	0.024	-0.129	0.027	–	0.011	0.044
SLC35A3 isoform 2 (UniProt Q9Y2D2)	-0.036	0.077	–	-0.166	-0.036	-0.002	0.164	-0.034	-0.027	0.234	-0.027	–	-0.025	0.051	0.057	0.001	-0.006	–	0.111	-0.133
STK26 isoform 3 (UniProt Q9P289)	–	–	–	–	0.272	-0.045	–	–	–	–	–	-0.157	–	–	–	–	–	–	-0.146	–
STAU1 isoform 3 (UniProt O95793)	-0.006	-0.016	-0.103	–	–	–	–	–	–	–	0.028	–	–	–	–	–	–	-0.094	-0.064	0.012
SMPD2 (UniProt O60906)	-1.38 (active)	-0.551	–	-0.112	-0.024	0.022	0.065	0.01	-0.03	0.067	0.388	0.077	-0.113	0.058	–	–	–	–	–	–
SHB (UniProt Q15464)	0.003	0.033	–	-0.014	–	–	-0.067	-0.023	0.023	-0.025	-0.009	-0.01	-0.012	0.05	–	–	–	–	0.023	–
SMARCA4 isoform 4 (UniProt P51532)	0.052	0.178	–	0.127	0.112	-0.076	-0.101	0.044	0.051	-0.022	-0.337	-0.018	0.192	0.041	–	–	–	–	-0.107	0.093
